# Reference: PubChem BioAssay (Tox21)
# Records with an inconclusive call do not appear. Active and inactive are the calls of the source. The call rests on the fitted dose curve; in most records, active means well fitted activation curve with a large enough effect in the signal ratio in the repeat runs (not every such curve was filed as active); inconclusive means weak or mixed curves, or effect the other way; inactive means no such curve, though single readings can be large or run the other way; the % refers to the signal ratio.
# Biological target: Peroxisome proliferator-activated receptor gamma (Homo sapiens) (UniProt P37231)
# Assay: qHTS assay to identify small molecule agonists of the peroxisome proliferator-activated receptor gamma (PPARg) signaling pathway (AID 743094)
# Details: HEK293H PPARg-UAS-bla, beta-lactamase FRET ratio, 17 h; series mostly up to 57 µM
# In short: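 Cell-based bla reporter, HEK293H background, PPARg-driven UAS. Pre-incubation 5 h, 37C, 5% CO2. Compound 17 h, 37C. Substrate 1 h RT; fluorescence.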
# Chain of Peroxisome proliferator-activated receptor gamma (Homo sapiens) (P37231 whole entry, looked up): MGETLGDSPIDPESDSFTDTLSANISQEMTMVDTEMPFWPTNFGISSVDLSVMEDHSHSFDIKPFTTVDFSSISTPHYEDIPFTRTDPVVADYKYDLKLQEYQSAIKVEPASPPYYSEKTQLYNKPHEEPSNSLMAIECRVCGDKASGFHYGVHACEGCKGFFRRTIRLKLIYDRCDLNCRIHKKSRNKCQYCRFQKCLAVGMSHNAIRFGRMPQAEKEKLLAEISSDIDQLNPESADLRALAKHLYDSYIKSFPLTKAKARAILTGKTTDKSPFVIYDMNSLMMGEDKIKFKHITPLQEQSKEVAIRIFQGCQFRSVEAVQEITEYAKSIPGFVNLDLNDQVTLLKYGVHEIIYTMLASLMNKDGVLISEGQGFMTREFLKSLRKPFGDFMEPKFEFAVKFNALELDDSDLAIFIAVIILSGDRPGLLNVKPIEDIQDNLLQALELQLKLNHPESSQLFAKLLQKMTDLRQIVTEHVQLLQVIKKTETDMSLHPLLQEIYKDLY
row,Compound,outcome
1,COP(=S)(OC)Oc1ccc(S(N)(=O)=O)cc1,inactive
2,CC1(C(=O)Nc2ccc(O)c(Cl)c2Cl)CCCCC1,inactive
3,CC(C=O)Cc1ccc2c(c1)OCO2 (configuration not stated),inactive
4,O=S(=O)(O)C(F)(F)C(F)(F)C(F)(F)C(F)(F)C(F)(F)C(F)(F)F,inactive
5,CCN(CC)CCOC(=O)C(C)(c1ccccc1)c1ccccc1,inactive
6,CC(C)(C)NCC(O)c1cc(Cl)c(N)c(Cl)c1 (configuration not stated),inactive
7,Fc1ccc(C2(Cn3cncn3)OC2c2ccccc2Cl)cc1 (configuration not stated),inactive
8,O=[N+]([O-])c1cc(Cl)c(Cl)c(Cl)c1,inactive
9,O=C(CCN1CC1)OCC(CO)(COC(=O)CCN1CC1)COC(=O)CCN1CC1,inactive
10,CCNc1nc(NC(C)C)nc(OC)n1,inactive
11,CCOP(=S)(Oc1cnc(C(C)(C)C)nc1)OC(C)C (configuration not stated),inactive
12,O=C(NCO)NCO,inactive
